# Assay outcomes deposited in PubChem by Broad Institute.
# Many of the other results were omitted from the sample, so hits are more common in it than they were.
# BJeLR viab HTS: lowers viability of BJeLR cells. BJeLR fibroblasts viability, CellTiterGlo ATP luminescence, 48 h; HRASV12, hTERT and SV40 LT/ST transformed. viability loss activity score, % (test concentration not listed). hit rate 0.64% among 30,000; in the data active = viability loss activity score above about 50%; inconclusive = no clear call, values can overlap the other calls; inactive = below about 35%;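 also: higher score means fewer live cells and less ATP luminescence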
# Shh pathway inh: blocks Sonic Hedgehog signaling; inhibition, % (test concentration not listed); AID 2313; Shh-LIGHT2 Gli-luciferase reporter, 30 h; hit rate 2.1% among 22,000;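 active = mean inhibition across valid replicates above about 65%, limit read from the data; inconclusive = mean under the limit, yet half or more replicates past it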;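 also: pathway switched on by Shh-conditioned medium diluted 1 in 25 in low serum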
# MITF inhib: MITF inhibition; AID 2240; TRPM1 promoter luciferase, luminescence, 24 h; hit rate 0.28% among 37,000; inhibition, % (test concentration not listed); in the data active = inhibition above about 85%; inconclusive = no clear call, values can overlap the other calls; inactive = below about 68%;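 also: human melanocyte line stably carrying TRPM1 promoter luciferase reporter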
# Numbers without * were called inactive; ? = inconclusive; nt = not tested or not shown; ! = not active in a repeat.
SMILES,BJeLR viab HTS,Shh pathway inh,MITF inhib
CC(Sc1ncnc2sc3c(c12)CCCC3)C(=O)O (stereo unspecified),-1,nt,nt
CC(=O)N(CCc1c(C)[nH]c2ccccc12)C(C(=O)Nc1c(C)cccc1C)c1ccc(Cl)cc1 (stereo unspecified),-3,nt,nt
C/C(=C\C(=O)O)CCC1C(C)(O)CCC2C(C)(CO)CCCC12C (stereo unspecified),nt,0,nt
CCOC(=O)c1ccccc1NS(C)(=O)=O,15,nt,nt
C[C@H](CO)N1C[C@H](C)[C@H](CN(C)S(=O)(=O)c2ccc(Cl)cc2)Oc2c(NS(=O)(=O)c3cccs3)cccc2C1=O,1,77*,12
C=C1C(=O)O[C@H]2CC(C)C3CC[C@@]4(C)O[C@@]34CC12 (stereo partly specified),nt,-16,nt
COC(=O)C[C@H]1C(C)(C)C(=O)[C@@H]2C[C@@]3(O)C4=CC(=O)O[C@@H](c5ccoc5)[C@]4(C)CCC3[C@@]1(C)C2=O (stereo partly specified),3,86*,-51
O[C@@H]1[C@@H](O)C=C2CCN3Cc4cc5c(cc4[C@H]1C23)OCO5 (stereo partly specified),24,96*,63
Cc1cccc(C)c1NC(=O)COc1cc(O)c2c(=O)cc(-c3ccccc3)oc2c1,nt,nt,51
COC(=O)c1c(NC(=O)COc2cc(C)ccc2C)sc2c1CCC2,nt,nt,-7
COC(=O)c1ccc([C@H]2C(C#N)=C(N)C(C#N)(C#N)C3=CCC(C(C)(C)C)C[C@@H]32)cc1 (stereo partly specified),-3,84*,80
CNS(=O)(=O)c1cc(-c2nnc(Nc3cccc(O)c3)c3ccccc23)ccc1C,nt,nt,-1
CCn1c(C(=O)N2CCC(C(=O)NCc3ccc(Cl)cc3)CC2)cc2occc21,5,nt,nt
C=CCn1c(SCC(=O)Nc2ccc(S(N)(=O)=O)cc2)nnc1-c1ccco1,1,nt,nt
C[C@@H]1CCOC(=O)C=CC=CC(=O)O[C@@H]2C[C@H]3O[C@@H]4C=C(C(=O)O)CC[C@]4(COC(=O)[C@H]1O)[C@]2(C)[C@]31CO1,71*,4,65
C[C@H](CO)N1C[C@H](C)[C@H](CN(C)S(=O)(=O)c2ccc(Cl)cc2)Oc2c(NS(=O)(=O)c3ccc(F)cc3)cccc2C1=O,-1,70*,7
CCn1c2c(c3cc(OCc4ccccc4)ccc31)CCCC2=O,4,77*,-25
O=C(CSc1ncccc1C(=O)O)Nc1ccc(Oc2ccccc2)cc1,nt,nt,-3
Fc1ccc(C=Nc2ccc3ccccc3c2)cc1,-4,-32,7
Nc1nc2ccc(OC(F)(F)F)cc2s1,-5,68*!,-44
COc1ccc(NC(=O)COc2ccc(C)cc2)cc1,-2,nt,nt
COC(=O)c1c(NC(=O)CSc2ncn[nH]2)sc2c1CCCC2,nt,nt,18
Cc1ccc2cc3cc(C(=O)NCc4cccs4)sc3nc2c1,0,nt,nt
COc1cc(CC2COC(=O)C2(O)Cc2ccc(O)c(OC)c2)ccc1O (stereo unspecified),1,-28,91*
COc1ccc(NC(=S)NCCN(C2CCCCC2)C2CCCC2)cc1,0,nt,nt
SMILES,BJeLR viab HTS,Shh pathway inh,MITF inhib
N#C/C(=C\Nc1cc(C(F)(F)F)cc(C(F)(F)F)c1)S(=O)(=O)Cc1ccc(Cl)cc1,12,107*,72
Cn1cnc([N+](=O)[O-])c1Sc1ncnc2nc[nH]c12,88*,22,23
Cc1ccc(S(=O)(=O)Nc2ccc3c(c2)C(=O)N([C@H](C)CO)C[C@H](C)[C@H](CN(C)Cc2ccc(C(=O)O)cc2)OCCCC[C@@H](C)O3)cc1,nt,nt,-1
CC(=O)N1CCSc2cc(S(=O)(=O)Nc3cccc(C)c3)ccc21,17,nt,nt
Cc1ccccc1C(=O)Nc1cccc(-c2cn3ccccc3n2)c1,5,nt,nt
COc1cc(/C=C\C(=O)O)cc(OC)c1OC,nt,21,nt
O=c1c(Cc2ccccc2OCc2ccccc2)coc2ccccc12,-7,93*,17
CCOC(=O)c1cc(-c2ccccc2)sc1NC(=S)Nc1cnccn1,nt,nt,-9
CCOC(=O)c1cc(-c2ccccc2)sc1NC(=O)CCN1CCN(CC)CC1,51*,nt,nt
C=C1C(=O)O[C@@H]2C3O[C@]3(C)CC/C=C(/C)CC[C@@H]12 (stereo partly specified),7,67*,68
CCOC(=O)C1(NC(=S)N2CCOCC2)Sc2cc(C)ccc2NC1=O (stereo unspecified),18,nt,nt
COc1ccc2c(c1OC)C(=O)OC2Nc1nc2ccc(OC(F)(F)F)cc2s1 (stereo unspecified),1,nt,nt
O=C(Cn1cnc2c(nnn2Cc2ccc(Cl)cc2)c1=O)NC1CCCCC1,-5,nt,nt
COc1ccc(S(=O)(=O)c2c(C(=O)c3ccccc3)cnc3cc(OC)c(OC)cc23)cc1,2,nt,nt
CC1=CCC[C@@H]2[C@](CCc3ccoc3)(C(=O)O)[C@H](C)CC[C@@]12C,-3,-47,-7
COc1ccc(CCNC(=S)N2CCN(C(=O)c3ccco3)CC2)cc1OC,nt,nt,-2
COc1cccc(-c2cc(NCc3ccc4c(c3)OCO4)nc(N)n2)c1,60*,?,-1
CC1(c2ccccc2)OC(=O)C2C3CCCCC3=C3CCCCC3C21 (stereo unspecified),4,nt,nt
O=C(NCc1cccs1)c1cc(=O)n(Cc2ccc(Cl)cc2)c2ccccc12,-9,nt,nt
COc1cccc(-c2cc(=O)c3cc(OC)ccc3o2)c1,14,-142,93*
CC(=O)OC[C@]12CCC(C)=CC1O[C@@H]1[C@H](O)[C@@H](O[C@H]3O[C@H](CO)[C@@H](O)[C@H](O)[C@H]3O)[C@@]2(C)C12CO2 (stereo partly specified),nt,50,nt
